Measured values taken from PubChem BioAssay (EPA / NIEHS).
Several values for one entry are separate records, joined by “and”; a condition that tells them apart may be missing. Equal values may be shown once. Some compounds were tested as several samples or in several runs, with calls that do not always agree. Activity calls are given as the source filed them. Rule for the calls: active = hit-call score of the fitted dose curve at least 0.9, where 1 is the maximum; inactive = score below 0.9.

Experiment: ATG_AP_2_CIS: Attagene CIS-FACTORIAL HepG2 Assay for human Activator Protein 2 (AP-2) (AID 2282932)
Details: HepG2 AP-2 cis-reporter, Attagene transcription factor profiling; actives raise or lower the signal
Description: ATG_CIS is a cell-based, multiplexed-readout assay that uses HepG2, a human liver cell line, with measurements taken at 24 hours after chemical dosing in a 24-well plate.ATG_AP_2_CIS is one of 52 assay component(s) measured or calculated from the ATG_CIS assay. It is designed to make measurements of mRNA induction, a form of inducible reporter, as detected with fluorescence intensity signals by Reverse transcription polymerase chain reaction (RT-PCR) and Capillary electrophoresis technology.Data from the assay component ATG_AP_2_CIS was analyzed into 1 assay endpoint. This assay endpoint, ATG_AP_2_CIS, was analyzed with bidirectional fitting relative to DMSO as the negative control and baseline of activity. Using a type of inducible reporter, measures of mRNA for gain or loss-of-signal activity can be used to understand the reporter gene at the transcription factor-level as they relate to the gene TFAP2A and TFAP2B and TFAP2D. Furthermore, this assay endpoint can be referred to as a primary readout, because this assay has produced multiple assay endpoints where this one serves a reporter gene function. To generalize the intended target to other relatable targets, this assay endpoint is annotated to the dna binding intended target family, where the subfamily is basic helix-turn-helix leucine zipper.
Human liver HepG2 cells are transiently transfected with multiple reporter transcription units (MRTUs) in 6-well plates using FuGene 6 reagent (Roche; 3 ml FuGene/1 mg DNA). The MRTU constructs are regulated by a cis-regulating element (promoter). […] A major difference between the CIS and TRANS system is that in CIS activities of endogenous TFs are measured, whereas the TRANS assay evaluates changes in activities of exogenous, chimeric NR-Gal4 proteins. […] At the end of 24 hour incubation, total RNA was isolated using TriZol reagent (Invitrogen). The isolated RNA is then reverse-transcribed using oligo(dT) primer and Mo-MLV reverse transcriptase (Invitrogen) with DNAse I (Ambion) treatment for 30 min. The one-tenth of the produced cDNA was amplified by PCR using Taq DNA polymerase (Invitrogen) and two reporter sequence-specific primers. The PCR products were fluorescently labeled by primer extension with 6-arboxyfluorescein (6-FAM) 5'-labeled reporter sequence-specific primer (2 min at 95 C, 20 s at 68 C and 10 min at 72 C) and these products were digested with 5U of HpaI (New England Biolabs) for 2h at 37 C. The fragments were purified using Qiaquick PCR columns (Qiagen), analyzed on an ABI 3130xL genetic analyzer (Applied Biosystems) with peak positions identified by using a set of X-rhodamine (ROX)-labeled MapMarker1000 molecular weight standards (BioVentures). The raw capillary electrophoresis data was processed using Attagraph software (Attagene).

**Q.** With N#CSCSc1nc2ccccc2s1 as the compound, how does the outcome read?
**A.** inactive

**Q.** What about the AC50 of the same compound?
**A.** 9.15 µM (active)

**Q.** For CCCN(CCC)c1c([N+](=O)[O-])cc(C(F)(F)F)c(N)c1[N+](=O)[O-], which outcome is on record?
**A.** inactive

**Q.** Which outcome does the source give for O=C(c1ccc(O)cc1O)c1ccc(O)cc1O here?
**A.** inactive

**Q.** Which outcome does the source give for COC(=O)c1ccccc1C(=O)O here?
**A.** inactive

**Q.** For COC(=O)c1ccc(I)cc1S(=O)(=O)NC(=O)Nc1nc(C)nc(OC)n1, which outcome is on record?
**A.** inactive

**Q.** Which outcome does the source give for Oc1ccc(C(c2ccc(O)cc2)C(Cl)(Cl)Cl)cc1 here?
**A.** inactive

**Q.** With CCCCOC(=O)[C@@H](C)Oc1ccc(Oc2ccc(C(F)(F)F)cn2)cc1 as the compound, how does the outcome read?
**A.** inactive

**Q.** For COC(=O)CSc1cc(N=c2sc(=O)n3n2CCCC3)c(F)cc1Cl, which outcome is on record?
**A.** inactive

**Q.** With CCCN(CCC)C(=O)SCC as the compound, how does the outcome read?
**A.** inactive

**Q.** For CCCOC(=O)c1ccc(C(=O)OCCC)nc1, which outcome is on record?
**A.** inactive

**Q.** For COC(=O)c1ccccc1S(=O)(=O)NC(=O)Nc1nc(OC(F)F)cc(OC(F)F)n1, which outcome is on record?
**A.** inactive

**Q.** With CCCCCCC(C)OC(=O)COc1nc(F)c(Cl)c(N)c1Cl (stereo not given) as the compound, how does the outcome read?
**A.** inactive

**Q.** What does the source list for CC(C)CCCCCCc1ccc(O)cc1?
**A.** AC50: 18.2 µM (active) and 17.2 µM (active); outcome: inactive

**Q.** For COC(=O)c1ccc(CNS(C)(=O)=O)cc1S(=O)(=O)NC(=O)Nc1nc(OC)cc(OC)n1, which outcome is on record?
**A.** inactive

**Q.** With COCCO as the compound, how does the outcome read?
**A.** inactive

**Q.** With CC(C)(c1ccc(O)cc1)c1ccc(O)cc1 as the compound, how does the AC50 read?
**A.** 121 µM (active) and 148 µM (active) and 101 µM (active)

**Q.** And the outcome?
**A.** inactive

**Q.** With CCC(O)=C1C(=O)CC(C(=O)O)CC1=O (stereo not given) as the compound, how does the outcome read?
**A.** inactive

**Q.** With CCOC(=O)[C@H](C)Oc1ccc(Oc2nc3ccc(Cl)cc3o2)cc1 as the compound, how does the outcome read?
**A.** inactive

**Q.** With C[C@]12C[C@H](O)[C@H]3[C@@H](CCC4=CC(=O)CC[C@@]43C)[C@@H]1CC[C@@H]2C(=O)CO as the compound, how does the outcome read?
**A.** inactive

**Q.** Which outcome does the source give for CC1(C)C(C=C(Cl)Cl)C1C(=O)OCc1cccc(Oc2ccccc2)c1 (stereo not given) here?
**A.** inactive

**Q.** Which outcome does the source give for O=C(O)c1ccccc1 here?
**A.** inactive

**Q.** Which outcome does the source give for CSC(=O)c1cccc2nnsc12 here?
**A.** inactive

**Q.** With CCCCC(CC)COC(=O)c1ccccc1C(=O)O (stereo not given) as the compound, how does the outcome read?
**A.** inactive

**Q.** Which outcome does the source give for CC(C)(C)[C@@H](O)[C@@H](Cc1ccc(Cl)cc1)n1cncn1 here?
**A.** inactive

**Q.** Which outcome does the source give for C#CCOC(=O)[C@@H](C)Oc1ccc(Oc2ncc(Cl)cc2F)cc1 here?
**A.** inactive

**Q.** For CCSC(=O)N(CC(C)C)CC(C)C, which outcome is on record?
**A.** inactive

**Q.** With O=C(Nc1ccc([N+](=O)[O-])cc1Cl)c1cc(Cl)ccc1O as the compound, how does the outcome read?
**A.** inactive

**Q.** With CCCOC(=O)NCCCN(C)C as the compound, how does the outcome read?
**A.** inactive

**Q.** For C[C@]12CC[C@@H]3c4ccc(O)cc4C[C@@H](CCCCCCCCCS(=O)CCCC(F)(F)C(F)(F)F)[C@H]3[C@@H]1CC[C@@H]2O (stereo not given in full), which outcome is on record?
**A.** inactive

**Q.** Which outcome does the source give for Cc1nn(C)c(Oc2ccccc2)c1C=NOCc1ccc(C(=O)OC(C)(C)C)cc1 here?
**A.** inactive

**Q.** With CC(=O)S[C@@H]1CC2=CC(=O)CC[C@]2(C)[C@H]2CC[C@@]3(C)[C@@H](CC[C@@]34CCC(=O)O4)[C@H]12 as the compound, how does the outcome read?
**A.** inactive

**Q.** For CCOC(=O)NCCOc1ccc(Oc2ccccc2)cc1, which outcome is on record?
**A.** inactive

**Q.** Which outcome does the source give for CCCCOC(=O)C(C)Oc1ccc(Oc2ccc(C(F)(F)F)cn2)cc1 (stereo not given) here?
**A.** inactive

**Q.** Which outcome does the source give for CCCCC(CC)CN1C(=O)C2C3C=CC(C3)C2C1=O (stereo not given) here?
**A.** inactive

**Q.** For COC(=O)c1cccc(C)c1S(=O)(=O)NC(=O)Nc1nc(OCC(F)(F)F)nc(N(C)C)n1, which outcome is on record?
**A.** inactive

**Q.** With CCOC(=O)C(C)Oc1ccc(Oc2cnc3cc(Cl)ccc3n2)cc1 (stereo not given) as the compound, how does the outcome read?
**A.** inactive

**Q.** For CCOC(=O)COc1cc(-n2ncc(C(F)(F)F)c(C)c2=O)c(F)cc1Cl, which outcome is on record?
**A.** inactive
